BCR signal inh: blocks chronic active B-cell receptor signaling. AID 493014. 340,000 tested, 0.05% active. ABC-DLBCL IkBa-CBG/CBR reporter, luminescence ratio, 4 h. Potency, µM (titrated, usually from 46.1 µM), inactives show at the highest dose activity change, negative = inhibition, usual class: inhibitors; active = well fitted inhibition curve with a large enough effect in the signal ratio, with a control signal flat, not every such curve was filed as active; inconclusive = small, poorly fitted or top-dose-only effect, or effect the other way, or a change in a side signal; the % refers to the signal ratio;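 also: potency is read from the fitted curve at half-maximal effect; plate controls were basal doxycycline-induced cells for no effect and cells given 10 µM MG132 for full effect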
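Doxycycline induced both beetle luciferases in TMD8 lymphoma cells; IKK-driven degradation limits the IkappaBalpha-fused green signal, while red luminescence normalises for cell number and nonspecific effects. Compounds tested up to 46 uM, 4 hrs.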
TDP1 cell noCPT: qHTS for Inhibitors of human tyrosyl-DNA phosphodiesterase 1 (TDP1): qHTS in cells in absence of CPT; AID 686978, 2013; 420,000 tested, 15% active; Potency, µM (top dose mostly 46.2 µM), for inactives: at the top dose activity change, negative = growth inhibition, usual class: inhibitors; DT40 Tdp1-/- hTDP1 cells, no CPT, ATP luminescence, 48 h; also: potency is read from the fitted curve at half-maximal effect; % is scaled to controls: 0 for no effect and ±100 for the full control effect; nearly all actives have a fitted effect of over 55% in size
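A cellular qHTS used chicken DT40 cells lacking endogenous Tdp1 but carrying stably transfected human TDP1. Compounds were applied without camptothecin, and cell growth kinetics were judged by ATP-dependent luminescence after ≥48 hr.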
IL1B secr inh: inflammasome signaling inhibition, IL-1 beta readout; THP-1 LPS/ATP IL-1B secretion, AlphaLISA, 16 h; active compounds read low; 360,000 tested, 4.7% active; activity change, % at 57.5 µM; AID 743279; in the data active = activity change below about -50%; inconclusive = mostly about -30% to -49%; also: % is scaled to controls: 0 for no effect and ±100 for the full control effect
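THP-1 cells pretreated 1 hr with compounds (up to 57.5 uM final), then stimulated with LPS (250 ng/mL final) plus ATP (1.25 mM final); secreted IL-1B measured by AlphaLISA after 16 hr, decreased signal indicating inhibition.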
SW480 rerep: induces DNA re-replication in SW480 colon adenocarcinoma cells. SW480 DNA re-replication, Hoechst DNA content imaging, 48 h. Potency, µM (series often up to 46.1 µM), inactives show at the highest dose re-replication activation, most hits filed as activators. 340,000 tested, 1.8% active; also: potency is read from the fitted curve at half-maximal effect; % of control where 0% means no effect; nearly all actives have a fitted effect of over 55% in size
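Cells (250 per well) received 23 nL compound or DMSO by pin tool and were kept 48 hr at 37 C, 5% CO2. Nuclei were then stained with Hoechst for 40 min and scanned for DNA content.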
TDP1 cell CPT: growth inhibition of DT40 Tdp1-/-;hTDP1 cells with camptothecin (screen for TDP1 inhibitors); 420,000 tested, 12% active; chicken DT40 Tdp1-/-;hTDP1 cells + 20 nM CPT, ATP luminescence, 48 h; Potency, µM (series often up to 46.2 µM), for inactives: at the highest dose activity change, negative = growth inhibition, most hits filed as inhibitors; also: potency is read from the fitted curve at half-maximal effect; % is scaled to controls: 0 for no effect and ±100 for the full control effect; nearly all actives have a fitted effect of over 55% in size
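Cell growth measured by CellTiter-Glo luminescence after a minimum 48 h, 37 C compound exposure with 20 nM CPT in Tdp1-knockout DT40 cells stably expressing hTDP1, seeded 400/well; qHTS titration format.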
MCF10A rereplic: inducers of DNA re-replication in MCF 10A breast cells. 350,000 tested, 2.9% active. Potency, µM (titrated, usually from 46.1 µM), for the others: top-dose activity, positive = re-replication, actives largely listed as activators. AID 624296. MCF 10A DNA re-replication, Hoechst nuclear intensity, 48 h; also: potency is read from the fitted curve at half-maximal effect; % of control where 0% means no effect; nearly all actives have a fitted effect of over 50% in size
* hit, by the source's call; u = inconclusive; x = no result given; [ ] = another dose, or the depositor's remark. Compounds with a hit are over-represented: about 19% of the library has one in this group of screens. Unless noted, calls follow the shape of the dose curve; as a rule, active = well fitted curve in the direction sought with a large enough effect; inconclusive = small, poorly fitted or top-dose-only effect, or another doubt; inactive = no such curve, though single readings can be large; an effect the other way counts as inactive or inconclusive.

SMILES	BCR signal inh	TDP1 cell noCPT	IL1B secr inh	SW480 rerep	TDP1 cell CPT	MCF10A rereplic
COc1ccc(OC)c(-c2nnc3n2N=C(c2ccc(OC)c(OC4CCCC4)c2)CS3)c1	u	x	x	0.73µM*	x	u
CCOP(=O)(OCC)c1nc(-c2ccc(Cl)cc2Cl)oc1N1CCCCC1	0%	18µM*	-113*	7%	12µM*	16µM*
C=CCOC(=O)N1CCC2CC1c1cc(-c3cccc(C)c3)ccc12 (centres undefined)	x	u	21	-1%	u	u
COc1ccc(C#Cc2cccc(-c3nc(C(=O)NCc4ccc(Oc5ccccc5)cc4)cc4c3[C@@H](CCO)N(S(=O)C(C)(C)C)C4)c2)cc1OC (some centres undefined)	x	u	-11	x	u	x
Cc1ccc(Cn2c(O)c(N=O)c3ccccc32)cc1	u	-11%	-88*	17%	34%	0%
Cc1nn(Cc2ccccc2)c(C)c1C(=O)NCCN1C(=O)S/C(=C\c2ccccc2)C1=O	6%	u	-2	u	21µM*	26µM*
O=C(CCn1c(=O)[nH]c2ccsc2c1=O)N1CCN(c2ccc([N+](=O)[O-])cc2)CC1	-17%	u	-21	-12%	16µM*	24%
Cc1ccc(-c2cc(NC(=O)c3ccccc3Cl)on2)cc1	x	-14%	x	x	u	x
COc1ccc(-c2coc3ccc(OC4OC(COC(C)=O)C(OC(C)=O)C(OC(C)=O)C4OC(C)=O)c(OC(C)=O)c3c2=O)cc1 (centres undefined)	x	8.4µM*	x	x	u	x
COc1ccccc1CC(O)CC1c2c(cc3c(c2OC)OCO3)CCN1C (centres undefined)	x	10µM*	u	-27%	12µM*	0%
COc1cc(C)ccc1OCC(=O)Nc1ccccc1N1CCOCC1	u	u	7	-6%	-23%	19%
CCc1cccc(NS(=O)(=O)c2ccc3c(c2)n(C)c(=O)n3C)c1	1%	9.2µM*	-26	-2%	10µM*	21%
C=C(C)C(=O)Nc1cccc(C2=NOC3(C2)C[C@H](C(N)=O)N(C(=O)/C=C/C)C3)c1 (some centres undefined)	-7%	0%	16	15%	-3%	-4%
Cc1ccccc1C(=O)N/N=C/c1ccc([N+](=O)[O-])s1	u	13µM*	-65*	u	16µM*	-12%
CCOC(=O)c1ccc(NC(=O)C2CCCN(c3cnccn3)C2)cc1 (centres undefined)	8%	15µM*	-13	26%	u	0%
Nc1ccccc1C=C1Cc2ccccc2C1=O	x	-26%	10	-7%	11%	14%
COc1ccc(NC2CCCN(C(=O)c3ccc4nc(C)c(C)nc4c3)C2)cc1OC (centres undefined)	2%	7%	-7	-23%	-10%	4%
COc1ncc2nc(CCc3ccccc3)c(=O)n(CCC#N)c2n1	x	-29%	x	x	-2%	x
Cc1cccc(N2CCN(C(=O)c3ccc4c(Cl)c5c(nc4c3)CCCC5)CC2C)c1 (centres undefined)	x	u	x	x	-25%	x
COc1ccc(-c2nc(C#N)c(N3CC(C)OC(C)C3)o2)cc1OC (centres undefined)	9%	-30%	-10	-3%	-18%	-8%
CC(=O)c1cccc(NC(=O)C2Cc3c(-c4cccc(C(C)=O)c4)ccnc3O2)c1 (centres undefined)	x	15µM*	0	x	16µM*	x
O=Nc1nc2ncccn2c1-c1ccccc1	x	0.52µM*	-84*	9.2µM*	0.092µM*	13µM*
O=C(CSC1=Nc2ccccc2C2CC=NN12)Nc1ccc(F)c(F)c1F (centres undefined)	-2%	5%	17	5%	u	21µM*
CNc1cccc(-c2ccc(N3CCN(C)CC3)nc2)n1	x	-4%	-17	x	-6%	x
CCn1cc(C(=O)N2CCN(c3cccc(C(F)(F)F)c3)CC2)c2cc(OC)c(OC)cc2c1=O	x	23µM*	x	x	18µM*	x
SMILES	BCR signal inh	TDP1 cell noCPT	IL1B secr inh	SW480 rerep	TDP1 cell CPT	MCF10A rereplic
Cn1c(SCc2cccc3ccccc23)nnc1-c1ccco1	4%	u	-18	0%	13µM*	-4%
CCN(CC)C(=O)C1=C(C)N(Cc2ccccc2)C(=O)C(CC(=O)NCc2ccco2)C1 (centres undefined)	x	-1%	-7	x	8%	x
COc1ccc(CC(=O)OCC(=O)NC2CCCCC2)cc1OC	4%	1%	21	-1%	3%	-1%
CCN1CCN(Cc2ccc(NC(=O)c3ccc(C)c(NC(=O)C(=O)c4c[nH]c5ccccc45)c3)cc2C(F)(F)F)CC1	u	2.6µM*	-106*	u	2.6µM*	23µM*
O=S1(=O)C[C@@H](N2CCOCC2)[C@H](N2CCOCC2)C1	u	-7%	-13	-3%[9.22 µM]	2%	-9%
CCCN1C(=O)c2ccccc2NC1c1ccc(OC)cc1OC (centres undefined)	0%	-10%	-3	u	0%	-12%
COc1ccccc1N1CCN(S(=O)(=O)c2c(C(=O)N3CCOCC3)c(C)n(C)c2C)CC1	5%	u	-9	-6%	u	u
CCCC1CCc2c(sc(NC(=O)OCC)c2C#N)C1 (centres undefined)	13%	23µM*	u	10µM*	15µM*	u
COc1ccc(C(=O)NNc2ncnc3c2cnn3-c2ccc(C)cc2C)cc1	3%	u	x	x	u	x
CCOc1ccc(CNC(=O)c2ccc(Sc3ccc(C)cc3)c(NC(C)=O)c2)cc1OC	0%	u	-25	1%	-23%	2%
CCN(CC)CCOC(=O)c1ccc(NC(=O)c2cc3cc(OC)ccc3oc2=O)cc1	x	0.0058µM*	x	x	0.041µM*	x
CCN(CC)C(=O)c1ccc2nc(-c3ccccc3)c(-c3ccccc3)nc2c1	8%	21µM*	-3	1%	u	8%
CCCn1c2ccc(F)cc2c2nnc(SCCN(CC)CC)nc21	24%	u	x	x	u	x
CCOc1ccc(-n2c(-c3ccc(Cl)cc3)c[n+]3c2SCC3)cc1	1%	2.1µM*	-86*	1%	1.8µM*	u
COc1ccc(CNC(=O)Cn2nc(N3CCN(c4ccccc4)CC3)ccc2=O)c(OC)c1	x	15µM*	x	x	u	x

Screening results from PubChem.
